Bioassay records (PubChem)
Gli-Sufu block = Gli-Sufu pathway antagonists, primary screen, luciferase luminescence, Sufu-KO-LIGHT cells, uHTS; Sufu-KO-LIGHT fibroblasts, Gli luciferase reporter luminescence; inhibition, % at 5 µM; AID 588413, 2011; 0.74% of 340,000 active;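 active = inhibition above about 55%, limit read from the data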
SMARCA2 act = SMARCA2 (BRM) function activators, primary screen, cell-based, luminescence, high throughput. AID 652017, 2013. activation, % at 9.1 µM. MG213 cells, MMTV-luciferase reporter, dexamethasone, overnight. 1% of 370,000 active; in the data active = activation above about 7.8%
Jurkat NFkB inh = inhibitors of induced NF-kB luciferase reporter, primary screen, TCR NF-kB activation inhibitor project, cell-based, luminescence, uHTS. Jurkat, PMA/ionomycin-induced NF-kB luciferase reporter. inhibition, % at 4 µM. 0.53% of 330,000 active; in the data active = inhibition above about 50%
697 NFkB inh = inhibitors of PMA/ionomycin-induced NF-kB reporter, 697 cells, primary screen, B-cell NF-kB inhibitor project, cell-based, luminescence, uHTS; 697 B-cell NF-kB luciferase reporter, 16 h; inhibition, % at 4 µM; 0.33% of 330,000 active; AID 435022, 2010; in the data active = inhibition above about 35%
esBAF inh = Bmi1 luciferase reporter increase in mESCs, primary screen, esBAF inhibitor project, mouse ES cells, Bmi1 luciferase knock-in, single point. 24 h; 100% = twice the neutral-well signal. reporter increase, % at 12.5 µM. 2% of 350,000 active. AID 602393, 2012; in the data active = activation above about 40%; inconclusive = no clear call, values can overlap the other calls;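 also: a rise in the Bmi1 reporter signal indicates esBAF inhibition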
SMARCA2 conf = SMARCA2 (BRM) function activators, confirmation, cell-based, luminescence, triplicate. shares compounds with SMARCA2 act. MG213 cells, MMTV-luciferase with dexamethasone, overnight; MG213 cells expressing E1A, Rb sequestered; DMSO wells 0%, reference activator 100%. activation, % at 9.1 µM. 30% of 3,500 active. AID 652260, 2013;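 active = activation above its plate's cutoff, the mean activation of tested wells plus 3 SD, cut at about 7.9% in these data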
VP16 Luc act = GAL4-VP16 luciferase reporter activation, counter-screen for SMARCA2 (BRM) activator project, cell-based, pG5luc, luminescence, high throughput; HEK293 GAL4-VP16 pG5luc reporter; scaled: DMSO wells 0%, SAHA wells 100%; 41% of 3,500 active; activation, % at 9.1 µM; shares compounds with SMARCA2 act;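 active = activation above the solvent-only control well mean plus 3 SD, averaged across control plates, cut at about 5.2% in these data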
Numbers stand for hits. Only some compounds are listed: those with a hit (about 3.3% of all), similar ones and a draw of the others.

Results for O=C(N/N=C/c1ccccn1)c1ccc(Br)cc1 ?
Gli-Sufu block: inactive; SMARCA2 act: 12; Jurkat NFkB inh: inactive; 697 NFkB inh: inactive; SMARCA2 conf: inactive; VP16 Luc act: 25

How did COc1ccc2c(c1)C1(Nc3ccccc3-c3nc4ccccc4n31)C(=O)N2 (configuration not stated) do in these assays?
Gli-Sufu block: inactive; SMARCA2 act: inactive; Jurkat NFkB inh: inactive; 697 NFkB inh: inactive; esBAF inh: inactive

Results for Clc1ccc(-c2nc3ccc(Cl)cn3c2Cc2ccsc2)cc1 ?
SMARCA2 act: 10.9; esBAF inh: 71.0; SMARCA2 conf: 8.9; VP16 Luc act: inactive

How did CC(C)CSc1nnc(-c2ccco2)n1C do in these assays?
SMARCA2 act: 8.4; SMARCA2 conf: 8.9; VP16 Luc act: inactive

How did COc1ccc(CC(NC(C)=O)C(=O)NC2CCN(c3nc(C)cc(C)c3C#N)CC2)cc1OC (configuration not stated) do in these assays?
Gli-Sufu block: inactive; SMARCA2 act: 15; Jurkat NFkB inh: inactive; 697 NFkB inh: inactive; SMARCA2 conf: inactive; VP16 Luc act: inactive

Results for Cc1cccc(C(=O)NCCc2ccccc2)c1 ?
Gli-Sufu block: inactive; SMARCA2 act: 11; Jurkat NFkB inh: inactive; 697 NFkB inh: inactive; esBAF inh: inactive; SMARCA2 conf: inactive; VP16 Luc act: 14

Results for COc1ccc(C(=O)N/N=C/c2cccnc2)cc1 ?
Gli-Sufu block: inactive; SMARCA2 act: 10.9; Jurkat NFkB inh: inactive; 697 NFkB inh: inactive; esBAF inh: inactive; SMARCA2 conf: inactive; VP16 Luc act: inactive

How did O=C(COC(=O)/C=C/c1ccc(Cl)cc1Cl)NCC1CCCO1 (configuration not stated) do in these assays?
Gli-Sufu block: inactive; SMARCA2 act: 8.7; Jurkat NFkB inh: inactive; 697 NFkB inh: inactive; esBAF inh: inactive; SMARCA2 conf: inactive; VP16 Luc act: inactive

How did Cc1ccc(CNC(=O)C2CC(c3cc(C(F)(F)F)cc(C(F)(F)F)c3)=NO2)o1 (configuration not stated) do in these assays?
Gli-Sufu block: inactive; SMARCA2 act: inactive; Jurkat NFkB inh: inactive; 697 NFkB inh: inactive; esBAF inh: inactive

Results for COc1ccc(-n2cnc(=S)[nH]c2=S)cc1 ?
Gli-Sufu block: inactive; SMARCA2 act: 14; esBAF inh: inactive; SMARCA2 conf: 21; VP16 Luc act: inactive

Results for C[C@H](CO)N1C[C@H](C)[C@H](CN(C)S(C)(=O)=O)Oc2ncc(C#Cc3cccnc3)cc2C1=O ?
esBAF inh: inactive

How did C=C1C(=O)[C@]23C[C@H]1CC[C@H]2[C@]1(C)[C@@H](OC(C)=O)CC[C@@](C)(C(=O)O)[C@H]1C[C@@H]3O do in these assays?
SMARCA2 act: 34; esBAF inh: inactive; SMARCA2 conf: 9.1; VP16 Luc act: inactive

How did O=C(C[C@H]1C[C@H]2c3cc(NS(=O)(=O)c4ccccc4)ccc3O[C@H]2[C@@H](CO)O1)NC1CCCCC1 do in these assays?
esBAF inh: inactive

How did Cc1ccc(S(=O)(=O)Nc2ccc(-c3cn4ccc(C)cc4n3)cc2)cc1 do in these assays?
Gli-Sufu block: inactive; SMARCA2 act: inactive; Jurkat NFkB inh: inactive; 697 NFkB inh: inactive; esBAF inh: inactive

How did O=C(NC1CCC(O)CC1)c1ccc(Br)o1 (configuration not stated) do in these assays?
Gli-Sufu block: inactive; SMARCA2 act: inactive; Jurkat NFkB inh: inactive; 697 NFkB inh: inactive; esBAF inh: inactive

How did CC(=O)C(C)n1c(CN(C)Cc2ccccc2)nc2c1c(=O)n(C)c(=O)n2C (configuration not stated) do in these assays?
Gli-Sufu block: inactive; SMARCA2 act: inactive; Jurkat NFkB inh: inactive; 697 NFkB inh: inactive; esBAF inh: inactive

What do the screens show for `CC(SCc1cc(=O)n2c([nH]c3ccccc32)c1C#N)C(=O)O` (configuration not stated)?
Gli-Sufu block: inactive; SMARCA2 act: 11; Jurkat NFkB inh: inactive; 697 NFkB inh: inactive; SMARCA2 conf: inactive; VP16 Luc act: inactive

What do the screens show for `CC(=O)N1c2ccc(S(=O)(=O)N3CCC(C(=O)NCc4ccc(C)cc4)CC3)cc2CC1C` (configuration not stated)?
Gli-Sufu block: inactive; SMARCA2 act: 11; Jurkat NFkB inh: inactive; 697 NFkB inh: inactive; esBAF inh: inactive; SMARCA2 conf: inactive; VP16 Luc act: inactive

What do the screens show for `CC(=O)Nc1cccc(-c2cn3ccc(C)cc3n2)c1`?
Gli-Sufu block: inactive; SMARCA2 act: inactive; Jurkat NFkB inh: inactive; 697 NFkB inh: inactive

Results for Cc1noc(C)c1NC(=O)N(C)C[C@@H]1Oc2c(NC(=O)C3CC3)cccc2C(=O)N([C@@H](C)CO)C[C@@H]1C ?
esBAF inh: inactive

How did C[C@H]1CN([C@@H](C)CO)C(=O)c2cc(NS(=O)(=O)c3ccccc3)ccc2O[C@H]1CN(C)C do in these assays?
esBAF inh: inactive

What do the screens show for `Cc1cc(=O)oc(C)c1C(=O)NNC(=O)C1(C)CC1Br` (configuration not stated)?
Gli-Sufu block: inactive; SMARCA2 act: 8.9; Jurkat NFkB inh: inactive; 697 NFkB inh: inactive; SMARCA2 conf: inactive; VP16 Luc act: inactive

How did Cc1noc(C)c1NC(=O)N(C)C[C@H]1Oc2c(NC(=O)NC3CCCCC3)cccc2C(=O)N([C@H](C)CO)C[C@H]1C do in these assays?
esBAF inh: inactive

Results for Cc1ccc(NC(=O)c2cccc3cccnc23)cc1 ?
Gli-Sufu block: inactive; SMARCA2 act: 8.2; Jurkat NFkB inh: inactive; 697 NFkB inh: inactive; esBAF inh: 64.4; SMARCA2 conf: 19.8; VP16 Luc act: 9.1

What do the screens show for `Cc1noc(C)c1NC(=O)N(C)C[C@H]1OCCCC[C@H](C)Oc2ccc(NS(C)(=O)=O)cc2C(=O)N([C@H](C)CO)C[C@@H]1C`?
esBAF inh: inactive

What do the screens show for `NC(=S)Nc1nc2ccccc2s1`?
Gli-Sufu block: inactive; SMARCA2 act: 16; Jurkat NFkB inh: inactive; 697 NFkB inh: inactive; SMARCA2 conf: 17; VP16 Luc act: 5.5

What do the screens show for `COc1ccc(C(=O)Nc2ccc3c(c2)OCCO3)cc1`?
Gli-Sufu block: inactive; SMARCA2 act: 8.0; Jurkat NFkB inh: inactive; 697 NFkB inh: inactive; esBAF inh: inactive; SMARCA2 conf: inactive; VP16 Luc act: 10.0

Results for COc1cc(OC)cc(C(=O)NCCn2ccc3ccccc32)c1 ?
Gli-Sufu block: inactive; SMARCA2 act: inactive; Jurkat NFkB inh: inactive; 697 NFkB inh: inactive; esBAF inh: inactive

What do the screens show for `C=CCNC(=O)c1ccc(-c2nc3ccccc3nc2-c2ccccc2)cc1`?
Gli-Sufu block: inactive; SMARCA2 act: inactive; Jurkat NFkB inh: inactive; 697 NFkB inh: inactive; esBAF inh: inactive

How did COc1cccc(-c2nn3c(-c4ccccn4)nnc3s2)c1 do in these assays?
Gli-Sufu block: inactive; SMARCA2 act: 8.7; Jurkat NFkB inh: inactive; 697 NFkB inh: inactive; esBAF inh: inactive; SMARCA2 conf: inactive; VP16 Luc act: inactive
